Measured values reported in PubChem BioAssay (NCI).
This is part of a sample that, as a whole, favours compounds with a hit. Of some 83,000 tested, about 20% had one in any assay.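 The test compound was applied at a single concentration to cells in 96-well plates for 48 hours, and percent growth was recorded.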 Activity calls are given as the source filed them. The calls were made as follows: active = growth percent below 10; inactive = the rest.

Test system: MDA-MB-468 breast
Test: NCI-60 one-dose screen, 48 h (100 = growth as untreated, 0 = no growth, -100 = all killed)
Details: 10 µM unless noted

Q: For `CC(Br)C(Br)c1cc2c(cc1Br)OCO2` (stereo not given), which growth is on record?
A: Its growth is 96.8% (inactive).

Q: Which growth does the source give for `NS(=O)(=O)c1ccc(-n2nc(-c3ccc(Cl)cc3)c3ccccc3c2=O)cc1` here?
A: Its growth is 104% (inactive).

Q: Which growth does the source give for `Cn1cc(-c2csc(-c3cccc(F)c3)n2)c2cccnc21` here?
A: The growth was -49.6% [100 µM] (active).

Q: How did the growth turn out when `CCn1cc(-c2ccnc(NCCNS(=O)(=O)c3ccc(Br)cc3)c2)c(-c2cccc(OC)c2)n1` was run?
A: Its growth is 60.6% (inactive).

Q: `COc1ccc(-c2n/c(=C\c3c(O)[nH]c4ccc(OC)cc34)cc3c2=Nc2ccccc2-3)cc1` was tested. Which growth did it give?
A: Its growth is -46.8% (active).

Q: `COc1ccc(C(=S)N2CCN(c3cccc(Cl)c3)CC2)cc1` was tested. Which growth did it give?
A: The growth was 88.4% (inactive).

Q: With `CNC(=O)c1cc(Oc2ccc3nc(Nc4cc(Cl)cc(Cl)c4)ccc3c2)ccn1` as the compound, how does the growth read?
A: Its growth is 54.1% (inactive).

Q: With `FC(F)(F)c1ccc(Cn2cc(CSc3nc4ccccc4s3)nn2)cc1` as the compound, how does the growth read?
A: Its growth is 98.7% (inactive).

Q: For `CC[C@H](C)[C@@H](C(=O)OC)n1cc(CNC(=O)[C@@H](Cc2ccccc2)NC(=O)OCc2ccccc2)nn1`, which growth is on record?
A: Its growth is 99% (inactive).

Q: Which growth does the source give for `c1ccc2sc(SSN3CC4CCC(CC4)C3)nc2c1` here?
A: The growth was 122% (inactive).

Q: Which growth does the source give for `COc1ccc(CCN2C(=O)CSC2=S)cc1OC` here?
A: Its growth is -2.77% (active).

Q: With `CCCC(=O)NC(c1ccc2c(c1)OCO2)c1cc(Cl)c2cccnc2c1O` (stereo not given) as the compound, how does the growth read?
A: Its growth is 7.89% (active).

Q: With `CCOc1ccc(/C=N/Nc2cc(C)nc3ccc(Cl)cc23)cc1` as the compound, how does the growth read?
A: Its growth is -9.24% (active).

Q: `Clc1ccc(-c2cc(-c3ccccc3)nc(NCCNc3ccnc4cc(Cl)ccc34)n2)cc1` was tested. Which growth did it give?
A: Its growth is -79.6% (active).

Q: `CCCCCc1nc2c(c3c1CCCC3)CCCC2` was tested. Which growth did it give?
A: The growth was 75.5% (inactive).
